From ChEMBL document CHEMBL4513216, “Probing the Open Global Health Chemical Diversity Library for Multistage-Active Starting Points for Next-Generation Antimalarials” (ACS Infect Dis, 2020)
Hit rate of the full screen: of about 69,000 compounds, about 8,600 (12%) showed an effect of 50% or more. Many of the other results were omitted from the sample, so strong results are more common in it than they were.

These compounds were tested on Plasmodium berghei (assay: Screen against P. berghei liver stage (PbLuc), transformed with Luciferase, at 10uM). Conditions: tested at 10 uM.
Format: functional, HepG2

| SMILES | INHIBITION [%] |
| --- | --- |
| CCc1nnc(CN(C)c2nc(C3CCCC3)nc3c2cnn3C)o1 | 1.81 |
| NC(=O)Nc1cccc(C(=O)N(Cc2ccncc2)C2CC2)c1 | 71.1 |
| CCC(NC(=O)C1CCN(S(=O)(=O)N(C)C)CC1)c1ccc(C)c(C)c1 (stereo not given) | 21.8 |
| COCCCC1(CO)CCCN(Cc2ccc(F)c(OC)c2)C1 (stereo not given) | -58.9 |
| CC(C)C(NC(=O)Nc1ccc(F)cc1)C(=O)N(C)C (stereo not given) | 18.7 |
| CN(C)C(=O)CN1C(=O)CCC12CCN(Cc1cccn1C)CC2 | 33.2 |
| CCc1nnc(NCc2cccc(OC)c2OC)o1 | 50.2 |
| CC(C)(C)NC(=O)CN1CCCN(Cc2ccc(C#N)cc2)CC1 | -7.77 |
| COc1ccccc1Cc1cncc(N2CC(C(=O)O)C2)n1 | 10 |
| CC(C)(CO)Nc1cc(-c2ccncc2)ncn1 | 44.1 |
| c1csc(CNCC2COCc3c(-c4ccoc4)nnn3C2)n1 (stereo not given) | 13.1 |
| CCN(CC)S(=O)(=O)CC(=O)N1CCc2ccc(F)cc21 | 67.4 |
| O=C(CCNC(=O)c1ccccc1)Nc1ccncc1 | 1.58 |
| Cc1ccc(C(=O)O)c(N2Cc3cnc(C(C)(C)C)nc3C2)n1 | -7.27 |
| O=C(CCn1cnc2cc(F)c(F)cc21)N1CCN2CCCCC2C1 (stereo not given) | 23.4 |
| O=C(c1ccco1)N1CCCC(c2cc(C(F)(F)F)[nH]n2)C1 (stereo not given) | 36.1 |
| CO[C@@H]1CCN(Cc2c(C)noc2C)[C@@H]2CN(Cc3ccco3)C[C@@H]21 | 35.5 |
| CN1CCc2c(sc3c2C(=O)NC(C=Cc2ccccc2)N3)C1 (stereo not given) | -45.3 |
| Cc1nnc(N2CCOC(C)C2)c(C#N)c1C (stereo not given) | 7.4 |
| COc1cccc(SCC(=O)N2CCCC(N3CCCC3=O)C2)c1 (stereo not given) | 15.5 |
| CC(C)(O)CN1CCN(C(=O)c2cnn(-c3ccccc3F)c2)CC1 | 58.5 |
| CS(=O)(=O)N[C@@H]1CN(C(=O)c2cnccn2)[C@@H]2CCCO[C@@H]21 | 26.4 |
| CN(CCn1cncc1-c1cnc(N2CCOCC2)nc1)C1CCCC1 | -11.05 |
| CCOc1ccc(C(=O)NCCCNc2ncccn2)cc1 | 41.5 |

| SMILES | INHIBITION [%] |
| --- | --- |
| COc1ccsc1C(=O)NCCNc1ccccc1 | -33 |
| Cc1n[nH]c(C)c1C1CCCN1C(=O)Cc1cccc(F)c1 (stereo not given) | 40.2 |
| O=C(NCCO)NC(c1ccccc1)c1ccc2c(c1)CCCO2 (stereo not given) | 22.6 |
| COc1ccccc1CN(CC1CCCO1)C(=O)c1cc(C)n[nH]1 (stereo not given) | -11.3 |
| Cc1nc(C)n(C2CCCN(C(=O)c3cc(C4CC4)on3)C2)n1 (stereo not given) | 29.2 |
| NC(=O)c1ccc(C2CCCN2C(=O)Cn2nc3ccccc3n2)s1 (stereo not given) | 19.4 |
| CCCn1cc(CN2CCCC2c2nccc(CN(C)C)n2)cn1 (stereo not given) | 25.6 |
| c1cc(NCc2cscn2)cc(OCCN2CCCCC2)c1 | 56.1 |
| Cc1cccc(CN2C(=O)CC[C@@H]3[C@H]2CCN3C(=O)c2ccsc2)n1 | 14.8 |
| CC(=O)N[C@H]1CCO[C@@H](c2cccc(NC(=O)Cc3ccccc3)c2)C1 | 13.205 |
| CN1CC2(CCN(CCOCCO)CC2)CC(c2ccccc2)C1=O (stereo not given) | 73.4 |
| CS(=O)(=O)N1CCCCCC1C1CCN(Cc2nc(C3CC3)no2)CC1 (stereo not given) | 29.1 |
| CC(=O)NCCC(Cc1ccccc1)c1ccco1 (stereo not given) | -24.6 |
| Cc1nn(C)c(C)c1CC(=O)N1CCCC(n2ccnc2)C1 (stereo not given) | 44.3 |
| Cc1cnn(C2CN(CC(O)c3ccc4c(c3)OCCO4)C2)c1 (stereo not given) | 23.2 |
| CC(C)S(=O)(=O)N1C[C@@H](c2ccccc2)[C@H]2[C@H]1CCCCCN2C | 16.5 |
| Oc1nc(N2CCOCC2)nc2c1CCN(Cc1cccc(F)c1)CC2 | 54.5 |
| CCCOCC1CCN(C(=O)c2cnc(C)nc2O)C1 (stereo not given) | 35.8 |
| COc1cccc(-c2cc(NCc3cscn3)n(C)n2)c1 | -40.5 |
| COc1cccc(CNC(=O)N2CCN(Cc3cc(C)on3)CC2)c1 | -1.62 |
| Cc1sc(NC(=O)CN2CCCC(c3ncc[nH]3)C2)c(C)c1C (stereo not given) | 94.1 |
| Cn1cc(CN2CCCCC2c2ccc(-c3cnn(C)c3)nc2)cn1 (stereo not given) | 25.8 |
| CN(C)CCOCc1nnc2n1CCN(Cc1ccco1)CC2 | 16.4 |
| O=C(CN1CCOC1=O)N(Cc1ccccc1)Cc1nccs1 | 22.1 |

| SMILES | INHIBITION [%] |
| --- | --- |
| Cc1cc(N(C)C)nc(N2CCn3c(C)nnc3C2)n1 | 51.1 |
| Cc1cccc2c1ccn2CC(=O)O | 35 |
| Cc1nc(-c2ccco2)ccc1C(=O)NCCCN1CCOCC1 | 24.3 |
| O=C(Nc1cccnc1)C1CCN(c2cc(-n3ccnc3)ncn2)CC1 | 31.3 |
| CCc1nccn1-c1cccc(C2CCCN2S(=O)(=O)N(C)C)n1 (stereo not given) | 36.7 |
| COCC1CN(C(=O)c2ccnnc2)Cc2ncnn2C1 (stereo not given) | -41.6 |
| COCC1CN(S(=O)(=O)c2ccc(C)cc2)Cc2c1cnn2C (stereo not given) | 34.9 |
| O=C1CC2(CCN(CC3CC3)CC2)CN1Cc1cc(F)cc(F)c1 | 69.3 |
| CCn1ccc2ccc(CN3CCCC3c3nc(C(C)C)no3)cc21 (stereo not given) | 61.2 |
| CC(=O)N1CCCCCC1C1CCN(Cc2nc(C(C)C)no2)CC1 (stereo not given) | 8.11 |
| CN(Cc1ccc(N(C)C)cc1)C(=O)c1cc2c([nH]c1=O)CCCC2=O | -42.975 |
| Cc1ccc(CC2COCCN(Cc3ccccc3)C2)nc1 (stereo not given) | 35 |
| Cc1nn(C)cc1S(=O)(=O)N[C@@H]1CCC[C@@H](n2ccnc2)[C@@H]1O | 7.19 |
| CC(C)Nc1nc2c(c(NC3CC3)n1)CCN(C(=O)C1CCOC1)CC2 (stereo not given) | 34.3 |
| c1cnn(C[C@@H]2C[C@@H]3CN(CC4CC4)CC[C@@H]3N2c2nccs2)c1 | 79.2 |
| CC(C)c1noc(CCC(=O)N2CCSCC2)n1 | 51.8 |
| CCCNC(=O)c1ccc2c(c1)C(=O)N(CC(C)C)C2=O | 31.8 |
| COc1cccc(CN(C)C(=O)CCC(=O)c2ccccc2)c1OC | -16.9 |
| COCCOCC(=O)N(Cc1cccc(C)c1)C(C)C | 5.94 |
| Cc1cccc(-c2noc(CN3CCc4c(ncn4C4CC4)C3)n2)c1 | 18.3 |
| CCOC(=O)c1cnn(C2CCN(C(=O)CCC(C)C)CC2)c1N | 38.3 |
| Clc1nc2ccccn2c1CNCC1CN(C2CC2)CCO1 (stereo not given) | -34.4 |
